Screens: PubChem BioAssay, National Center for Advancing Translational Sciences (NCATS)
This is a sample that favours compounds with a hit; in the whole collection about 7.8% have one here.
LASV entry inh: inhibitors of Lassa virus binding or cell entry; AID 540256; Potency, µM (titrated, usually from 37.9 µM), for inactives: top-dose activity change, negative = inhibition, usual class: inhibitors; Lassa virus pseudotype entry inhibition, cell reporter; actives 1.2% (n = 300,000); calls by dose curve; tested in HEK293 cells; also: potency is read from the fitted curve at half-maximal effect; nearly all actives have a fitted effect of over 50% in size
HCV inh: blocks hepatitis C virus; Potency, µM (doses to about 41.8 µM), for inactives: at the top dose activity change, negative = inhibition, actives largely listed as inhibitors; Huh7.5.1 HCVcc-Cre infection, luciferase reporter, 44 h; AID 651820; actives 3.4% (n = 340,000); active = well fitted inhibition curve with a large enough effect; inconclusive = small, poorly fitted or top-dose-only effect, or another doubt; inactive = no such curve, though single readings can be large or run the other way; also: potency is read from the fitted curve at half-maximal effect
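Infectious HCVcc-Cre (~0.5 moi) was added to cells just after compound, with cells seeded 4 h earlier at 1,000 per well. Luciferase activity after 44 h culture reported infection; substrate was incubated 15 min at room temperature before reading.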
VACV Venus inh: inhibitors of vaccinia virus (Venus reporter); Potency, µM (doses to about 36.5 µM), for inactives: at the highest dose activity change, negative = inhibition, most hits filed as inhibitors; Vaccinia virus Venus reporter expression, fluorescence; actives 0.46% (n = 330,000); AID 720580; calls by dose curve; tested in A549 cells; also: potency is read from the fitted curve at half-maximal effect; nearly all actives have a fitted effect of over 30% in size
Marburg entry inh: blocks Marburg virus binding to or entry into cells. Marburg virus pseudotyped entry inhibition, cell reporter. Potency, µM (titrated, usually from 37.8 µM), without a hit: at the top dose activity change, negative = inhibition, hits mostly inhibitors. actives 1.8% (n = 300,000); calls by dose curve; tested in HEK293 cells; also: potency is read from the fitted curve at half-maximal effect
Vaccinia mCherry: vaccinia inhibition (mCherry reporter); Vaccinia virus mCherry reporter infection, fluorescence; Potency, µM (highest dose often 36.5 µM), for the others: at the top dose activity change, negative = inhibition, usual class: inhibitors; actives 0.63% (n = 310,000); AID 720579; calls by dose curve; tested in A549 cells; also: potency is read from the fitted curve at half-maximal effect; nearly all actives have a fitted effect of over 35% in size
HCMV inh: inhibitors of human cytomegalovirus | HFF cells, HCMV-luciferase reporter, 72 h; stronger effect = lower value | activity change, negative = inhibition, % at 57.5 µM | actives 4.5% (n = 410,000); in the data active = activity change below about -60%; inconclusive = no clear call, values can overlap the other calls; inactive = above about -39%
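Screen run at 2 compound doses on HFFs infected with reporter HCMV, MOI 1 PFU/cell. Luciferase activity from cell lysates at 72 h post infection gave inhibition relative to buffer-only and Salinomycin wells.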
Starred values were filed as active, the others as inactive; i = inactive; u = inconclusive; x = no result shown; [ ] = another dose, or the depositor's remark. % is scaled to controls: 0 for no effect and ±100 for the full control effect.

SMILES	LASV entry inh	HCV inh	VACV Venus inh	Marburg entry inh	Vaccinia mCherry	HCMV inh
N#CCSc1nc(Nc2ccc3c(c2)OCO3)c2ccccc2n1	-17%	8.9µM*	x	u	x	-63*
O=C(NCc1nc2ccccc2[nH]1)C1=C[C@@H](c2csc3ccccc23)C[C@@H](OCc2ccc(CO)cc2)O1	x	6%[8.37 µM]	u	x	i	-19
O=C(CCCN1C(=O)/C(=C/c2cccc(Br)c2)SC1=S)NCCCN1CCOCC1	-9%[46.1 µM]	-14%	410%	u	71%	-90*
O=C1CCCC2=C1[C@H]1O[C@](CCCCN3C(=O)c4ccccc4C3=O)(Cc3c1ccc1ccccc31)O2	x	x	x	-23%[14.2 µM]	x	x
COC(=O)c1ccc(NC(=O)CC2C(=O)N(c3ccccc3)C(=O)N2Cc2ccc(F)cc2)cc1 (stereo not given)	0%[46.1 µM]	x	-12%	x	-8%	-20
Nc1cccc(-c2nc3ncccc3o2)c1	u	10%	-1%	8%	-6%	62
CCOC(=O)c1c(NC(=O)COC(=O)c2nc(Cl)ccc2Cl)sc2c1CCC2	13%	-2%	-6%	-12%	-12%	-61*
Cc1cc(C)cc(NC(=O)CSc2nc(=O)[nH]c3c2CCC3)c1	-2%[46.1 µM]	x	-3%[7.34 µM]	x	-1%[7.34 µM]	-37
COC(=O)c1cc(OC)c(OC)cc1NC(=O)c1ccco1	-5%	6.3µM*	-18%	-25%	x	-10
COCCCNC(=O)c1ccc(OC)c(OC2CCN(C(C)C)CC2)c1	x	22µM*	x	x	x	30
CCN(CC)CCN(C(=O)c1cc2ccccc2cc1OC)c1nc2ccc(F)cc2s1	-20%[46.1 µM]	u	-26%	5.6µM*	-5%	19
Cc1ccccc1CNC(=O)c1c(C)oc2c1C1=NCCN1C=N2	12%[46.1 µM]	x	-2%	x	-9%	9
COc1cccc(CC(=O)Nc2ccc(S(=O)(=O)N3CCCCC3)cc2)c1	u	u	-10%	10µM*	-28%	-6
COc1ccc(-c2nc3ncccn3c2Nc2ccc3c(c2)OCCO3)cc1	x	-6%	-23%	0%	u	91
COc1ccc(-c2noc(CCCCC(=O)N3CCN(c4cc(C)ccc4C)CC3)n2)cc1	x	u	u	x	u	-96*
OC(c1cc(-c2cccc(Cl)c2)nc2ccccc12)C1CCCCN1 (stereo not given)	u	u	-21%	11µM*	u	-98*
Cc1cc(C)c2nc(C)cc(Nc3ccc(C(=O)N(C)C)cc3)c2c1	x	6%	x	x	x	x
Cc1ccc2scc(N3CCCCC3)c(=O)c2c1	7%[46.1 µM]	x	-16%	x	-11%	52
CC(C)NC(=O)NC(=O)COc1ccc(Br)cc1Br	7.3µM*	u	-20%	6.5µM*	-12%	49
CNC(=S)NCc1ccc2[nH]c3c(c2c1)CCCC3	x	-6%	x	x	x	-67*
COC(=O)CC1OC1[C@H](C)[C@@H](OC)C(C)C (stereo not given in full)	u	x	x	-15%[14.2 µM]	x	x
Cc1ccc(CN2CCc3nnc(C(C)NC(=O)c4cc(F)ccc4F)n3CC2)o1 (stereo not given)	x	x	0%	x	i	x
CC(C)Cn1c(N)c(C(=O)CSc2ccc3c(c2)OCCO3)c(=O)n(C)c1=O	u	2µM*	x	u	x	-94*
C[C@H](CO)N1C[C@H](C)[C@@H](CN(C)C(=O)Nc2ccnc(N3CCOCC3)c2)OCc2cn(nn2)CCCC1=O	x	x	x	x	x	3
O=C1/C(=C/c2ccccn2)COc2ccccc21	u	20%	-8%	u	-16%	u
SMILES	LASV entry inh	HCV inh	VACV Venus inh	Marburg entry inh	Vaccinia mCherry	HCMV inh
COc1ccc(Br)cc1CN(C)CC(=O)Nc1cccc(S(N)(=O)=O)c1	-14%	-8%	-16%	u	-21%	-39
O=C(Nc1cccc(C(=O)OCc2cc(=O)n3c4c(sc3n2)CCCC4)c1)c1ccccc1	26%[46.1 µM]	x	-10%	x	-9%	1
O=C(CCN1C(=O)/C(=C\c2ccccc2)SC1=S)NNC(=O)c1cccnc1	u	14%	-8%	u	-7%	-62*
COc1ccccc1/C=C/c1ccc2cccc(O)c2n1	-26%[46.1 µM]	u	-12%	u	u	11
CC(C)(C)NC(=O)CSc1nc2ccc(Nc3nc(N4CCOCC4)nc(N4CCOCC4)n3)cc2s1	x	-24%	x	x	x	-66*
CCOC(=O)c1ccc(N2C(=O)c3[nH]nc(-c4ccc(OCC)cc4)c3C2c2cccs2)cc1 (stereo not given)	u	x	u	u	u	-65*
O=c1n(CC2CO2)c(=O)n(CC2CO2)c(=O)n1CC1CO1 (stereo not given)	u	u	u	0.45µM*	u	-62*
